Reference: the supplement of paper PMC13380429

How the values were obtained:
[1] = test system: Vero E6 infected with SARS-CoV-2; assay: morphology score (similarity to uninfected cells); higher = more like uninfected cells; details: 24 h
[2] = test system: Vero E6 infected with SARS-CoV-2; assay: SARS-CoV-2 infection rate relative to infected DMSO; higher = more infection, active = 60 or less; details: 24 h

Row | Structure (SMILES) | morphology score [1] | SARS-CoV-2 infection rate [2]
1 | c1ccc2sc(N3CCN(Cc4ccc5c(c4)OCO5)CC3)nc2c1 [2-[1-(4-piperonyl)piperazinyl]benzothiazole] (10 µM) | 0.00324 | 102% (inactive)
2 | CN1[C@@H]2C[C@@H](O)C[C@H]1[C@@H]1O[C@@H]12 [scopine] (10 µM) | 0.146 | 93.5% (inactive)
3 | COc1cc2c(cc1O)C(CCc1ccc(Cl)cc1)N(C)CC2 (configuration not stated) (10 µM) | 0.298 | 72% (inactive)
4 | CCS(=O)(=O)Nc1ccc2c(c1)/C(=C(/Nc1ccc(CN3CCCCC3)cc1)c1ccccc1)C(=O)N2 [hesperadin] (10 µM) | -0.262 | 110% (inactive)
5 | C[C@]12CC[C@H]3[C@@H](CC[C@]4(O)C[C@@H](O)CC[C@]34C=O)[C@@]1(O)CC[C@@H]2C1=CC(=O)OC1 [K-strophanthidin] (0.833333 µM) | 0.0264 | 92% (inactive)
6 | COc1cccc(-n2nc(C(=O)O)cc2-c2ccc(C3CCCCC3)c(Cl)c2)c1 (10 µM) | 0.0895 | 102% (inactive)
7 | O=C(O)C1=CCCN(CCON=C(c2ccccc2)c2ccccc2)C1 (10 µM) | 0.0245 | 95% (inactive)
8 | CC[C@H](C)[C@H](NC(=O)[C@H](Cc1ccc(O)cc1)NC(=O)[C@@H](NC(=O)[C@H](CCCNC(=N)N)NC(=O)[C@@H](N)CC(=O)O)C(C)C)C(=O)N[C@@H](Cc1c[nH]cn1)C(=O)N1CCC[C@H]1C(=O)O (10 µM) | 0.109 | 104% (inactive)
9 | Cc1coc2c1C(=O)C(=O)c1c-2ccc2c1CCCC2(C)C [tanshinone-IIA] (10 µM) | 0.159 | 102% (inactive)
10 | COc1cc(C(=O)NC2CCN(C)CC2)c(F)cc1Nc1ncc2c(n1)N(C1CCCC1)CC(F)(F)C(=O)N2C (0.833333 µM) | -0.193 | 100% (inactive)
11 | COc1ccc(-n2c(SCCCN3C(=O)c4cccc5cccc(c45)C3=O)nnc2-c2ccncc2)cc1 (0.833333 µM) | 0.102 | 108% (inactive)
12 | CCOC(=O)/C=C(C)/C=C/C=C(C)/C=C/c1c(C)cc(OC)c(C)c1C [etretinate] (10 µM) | -0.112 | 92.5% (inactive)
13 | CNC1CC(c2ccc(Cl)c(Cl)c2)c2ccccc21 (configuration not stated) [indatraline] (10 µM) | -0.112 | 114% (inactive)
14 | CC1(C)C(=O)NC2=C1C(=O)C(=O)c1ccccc12 (0.833333 µM) | -0.0548 | 114% (inactive)
15 | C[C@]12CCC(=O)C=C1CC[C@@H]1[C@@H]2[C@@H](O)C[C@@]2(C)[C@H]1CC[C@]2(O)C(=O)CO [hydrocortisone] (10 µM) | -0.144 | 122% (inactive)
16 | CC(=O)OCC(=O)[C@H]1CC[C@H]2[C@@H]3CC[C@H]4C[C@H](O)CC[C@]4(C)[C@H]3C(=O)C[C@]12C [alfadolone-acetate] (10 µM) | -0.231 | 116% (inactive)
17 | Cc1[nH]c(=O)c(C#N)cc1-c1ccc2nccn2c1 [olprinone] (10 µM) | 0.0999 | 104% (inactive)
18 | Cc1cccc(C)c1NC(=O)/N=C1\CCCN1C [xilobam] (10 µM) | 0.132 | 102% (inactive)
19 | NC1=N[C@@]2(c3cc(NC(=O)c4ccc(F)cn4)ccc3F)COC[C@H]2CS1 (10 µM) | 0.00208 | 116% (inactive)

Row | Structure (SMILES) | morphology score [1] | SARS-CoV-2 infection rate [2]
20 | Cn1nccc1Nc1nccc(-c2ccn([C@H](CO)c3ccc(Cl)c(F)c3)c(=O)c2)n1 (0.833333 µM) | 0.0519 | 106% (inactive)
21 | CC[C@H](NC(=O)c1c(O)c(-c2ccccc2)nc2ccccc12)c1ccccc1 [talnetant] (10 µM) | -0.0287 | 117% (inactive)
22 | Cc1ccccc1-n1c(Cn2nc(-c3cccc(O)c3)c3c(N)ncnc32)nc2cccc(C)c2c1=O (10 µM) | 0.0603 | 126% (inactive)
23 | CN(C)CCCOc1nn(Cc2ccccc2)c2ccccc12 [benzydamine] (10 µM) | 0.4 | 70.5% (inactive)
24 | CN1CCN(CC(=O)N2c3ccccc3C(=O)Nc3cccnc32)CC1 [pirenzepine] (10 µM) | -0.00972 | 108% (inactive)
25 | O=C(O)CCc1cc(I)c(Oc2ccc(O)cc2)c(I)c1 [diiodothyropropionic-acid] (10 µM) | 0.207 | 92% (inactive)
26 | CCOC(=O)c1ccc(OC(=O)CCCCCNC(=N)N)cc1 [gabexate] (10 µM) | 0.0775 | 102% (inactive)
27 | C=Cc1cc(O)cc2nc(-c3ccc(O)c(F)c3)oc12 [prinaberel] (10 µM) | 0.143 | 96.5% (inactive)
28 | O=C(Cn1ccnc1[N+](=O)[O-])NCCO [etanidazole] (10 µM) | 0.0673 | 94.5% (inactive)
29 | COc1ccccc1Oc1c(NS(=O)(=O)c2ccc(C)cn2)nc(-c2ccncc2)nc1OC (10 µM) | 0.183 | 85.5% (inactive)
30 | N=C(N)c1ccc(/N=N/Nc2ccc(C(=N)N)cc2)cc1 [diminazene-aceturate] (10 µM) | 0.318 | 86% (inactive)
31 | CCOC(=O)Nc1nc2ccccc2[nH]1 [lobendazole] (10 µM) | 0.0965 | 101% (inactive)
32 | CCCCC(F)(F)[C@@]1(O)CC[C@H]2[C@@H](CC(=O)[C@@H]2CCCCCCC(=O)O)O1 [lubiprostone] (10 µM) | 0.0116 | 107% (inactive)
33 | OC[C@H]1O[C@@H](O[C@@H]2[C@H](O)[C@@H](O)[C@H](O[C@H]3[C@H](O)[C@@H](O)C(O)O[C@@H]3CO)O[C@@H]2CO)[C@H](O)[C@@H](O)[C@H]1O (some centres not stated) [4-galactosyllactose] (10 µM) | -0.0673 | 114% (inactive)
34 | Cn1c(=O)c2c(ncn2CC(O)CO)n(C)c1=O (configuration not stated) [dyphylline] (10 µM) | 0.0342 | 96% (inactive)
35 | Nc1sc2c(c1C(=O)c1ccc(Cl)cc1)CCCC2 (10 µM) | 0.0676 | 96.5% (inactive)
36 | CC(C)(C)N1CCC(c2ccccc2)(c2ccccc2)CC1 [budipine] (10 µM) | 0.395 | 76.5% (inactive)
37 | Cc1cccc(Cc2c[nH]cn2)c1C [detomidine] (10 µM) | -0.193 | 116% (inactive)
38 | CCCCCCCCCCCCCCC[C@@H](O)[C@@H](N)CO [safingol] (10 µM) | -0.197 | 117% (inactive)

Row | Structure (SMILES) | morphology score [1] | SARS-CoV-2 infection rate [2]
39 | C[C@H]1O[C@@H](O[C@H]2[C@@H](O)C[C@H](O[C@H]3[C@@H](O)C[C@H](O[C@H]4CC[C@@]5(C)[C@H](CC[C@@H]6[C@@H]5C[C@@H](O)[C@]5(C)[C@@H](C7=CC(=O)OC7)CC[C@]65O)C4)O[C@@H]3C)O[C@@H]2C)C[C@H](O)[C@@H]1O [digoxin] (0.833333 µM) | -0.256 | 98% (inactive)
40 | CO/N=C1\C[C@]2(C[C@@H]3C[C@@H](C/C=C(\C)C[C@@H](C)/C=C/C=C4\CO[C@@H]5[C@H](O)C(C)=C[C@@H](C(=O)O3)[C@]45O)O2)O[C@H](/C(C)=C/C(C)C)[C@H]1C [moxidectin] (10 µM) | 0.272 | 98.5% (inactive)
41 | CC1(C)CCC(C)(C)c2cc(NC(=O)c3ccc(C(=O)O)cc3)ccc21 [tamibarotene] (10 µM) | 0.135 | 108% (inactive)
42 | CC(=O)Nc1ccc(CC(=O)O)cc1 [actarit] (10 µM) | 0.181 | 99.5% (inactive)
43 | O=C(c1ccc(F)cc1)C1CCN(CCCCc2ccccc2)CC1 [4-(4-fluorobenzoyl)-1-(4-phenylbutyl)-piperidine] (10 µM) | -0.00104 | 110% (inactive)
44 | Cc1c(NC(=O)c2cc3c(s2)CCCC3)cccc1-c1cn(C)c(=O)c(Nc2ccc(C3C(=O)N(C)CCN3C)cc2)n1 (stereo in doubt) (10 µM) | 0.45 | 69% (inactive)
45 | CNc1nc(NCc2ccc(NS(C)(=O)=O)cc2Cl)cc(-c2ccccn2)n1 (10 µM) | 0.193 | 97.5% (inactive)
46 | O=C(O)Cc1ccc(CCNS(=O)(=O)c2ccc(Cl)cc2)cc1 [daltroban] (10 µM) | 0.136 | 97.5% (inactive)
47 | CC[N+](C)(CC)CC(=O)Nc1c(C)cccc1C [N-methyllidocaine-iodide] (10 µM) | 0.0478 | 100% (inactive)
48 | C[C@H]1[C@H](C)CC[C@]2(C(=O)O)CC[C@]3(C)C(=CC[C@@H]4[C@@]5(C)C[C@@H](O)[C@H](O)[C@@](C)(CO)[C@@H]5CC[C@]43C)[C@H]12 [asiatic-acid] (10 µM) | -0.135 | 108% (inactive)
49 | CCCN(CCC)CCc1cccc2c1CC(=O)N2 [ropinirole] (10 µM) | -0.139 | 112% (inactive)
50 | CO[C@@H]1[C@H](N(C)C(=O)c2ccccc2)C[C@H]2O[C@]1(C)n1c3ccccc3c3c4c(c5c6ccccc6n2c5c31)C(=O)NC4 [midostaurin] (10 µM) | -0.108 | 110% (inactive)
51 | O=C(NC[C@H](O)CN1CCc2ccccc2C1)c1cc(NC2COC2)ncn1 (10 µM) | -0.0443 | 100% (inactive)
52 | CC(=O)OC[C@H]1O[C@@](COC(C)=O)(O[C@H]2O[C@H](COC(C)=O)[C@@H](OC(C)=O)[C@H](OC(C)=O)[C@H]2OC(C)=O)[C@@H](OC(C)=O)[C@@H]1OC(C)=O [sucrose-octaacetate] (10 µM) | 0.0471 | 103% (inactive)
53 | CC(C)(C)NCC(O)COc1ccc(NC(=O)NC2CCCCC2)cc1 (configuration not stated) [talinolol] (10 µM) | 0.0728 | 106% (inactive)
54 | Cc1ccc(NC2=CC(=O)c3sc(C)nc3C2=O)cc1 [ryuvidine] (0.833333 µM) | 0.165 | 104% (inactive)
55 | O=c1nc2ccccc2c2n1CC(CN1CCN(c3ccccc3)CC1)N2 (configuration not stated) (10 µM) | 0.221 | 93% (inactive)
56 | CCCC(=O)N1CCCN(c2nc(N)c3cc(OC)c(OC)cc3n2)CC1 [bunazosin] (10 µM) | 0.0754 | 108% (inactive)
